Only a selection was taken, and hits are over-represented in it overall.
Shiga toxin inh – Shiga toxin inhibition. Vero cells, Shiga toxin protein synthesis inhibition reporter. inhibition, % at 38.7 µM. 290,000 tested, 9.2% active. AID 2315; in the data active = inhibition mostly above about 28%, no sharp cut-off; inactive = mostly below about 43%; also: 0% is about no effect
Tb PYK inh – inhibitors of Trypanosoma brucei pyruvate kinase | TbPYK enzyme, Kinase-Glo Plus ATP luminescence, 45 min | Potency, µM (series often up to 76.8 µM), for inactives: at the highest dose activity, negative = inhibition, actives largely listed as inhibitors | 410,000 tested, 0.12% active | AID 624173; also: potency is read from the fitted curve at half-maximal effect; % is scaled to controls: 0 for no effect and ±100 for the full control effect; nearly all actives have a fitted effect of over 50% in size
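TbPYK + substrate in 50 mM TEA pH 7.2, 100 mM KCl, 10 mM MgCl2, 0.05% BSA, 0.01% Tween-20; cpd pinned; ADP 130 uM final; 45 min RT; Kinase-Glo Plus 10 min; luminescence endpoint.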
LmPK inh – blocks Leishmania mexicana pyruvate kinase activity; AID 1721; Potency, µM (highest dose often 57.5 µM), without a hit: top-dose activity change, negative = inhibition, hits mostly inhibitors; purified LmPK, Kinase-Glo ATP luminescence, 1 h; 290,000 tested, 0.37% active; also: potency is read from the fitted curve at half-maximal effect; % is scaled to controls: 0 for no effect and ±100 for the full control effect
Target sequence (Q27686 whole entry, looked up): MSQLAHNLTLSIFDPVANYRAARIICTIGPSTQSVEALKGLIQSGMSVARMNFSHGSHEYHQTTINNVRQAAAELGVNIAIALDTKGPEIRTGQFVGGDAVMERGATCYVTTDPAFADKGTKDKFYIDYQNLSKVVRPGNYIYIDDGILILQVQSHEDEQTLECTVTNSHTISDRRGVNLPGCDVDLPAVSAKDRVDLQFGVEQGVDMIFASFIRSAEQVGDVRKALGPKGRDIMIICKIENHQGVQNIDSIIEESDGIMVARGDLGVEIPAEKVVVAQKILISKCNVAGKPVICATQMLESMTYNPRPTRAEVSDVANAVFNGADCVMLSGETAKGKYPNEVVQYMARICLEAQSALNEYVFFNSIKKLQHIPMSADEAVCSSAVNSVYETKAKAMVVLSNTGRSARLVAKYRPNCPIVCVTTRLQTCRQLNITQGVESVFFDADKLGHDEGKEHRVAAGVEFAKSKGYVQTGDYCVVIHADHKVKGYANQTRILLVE
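Pyruvate kinase activity monitored as ATP production (luciferase luminescence). Conditions: 0.1 nM enzyme, 0.5 mM PEP, 0.1 mM ADP, 1 h, RT; normalized against uninhibited and no-enzyme wells.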
CHX counter – affects cycloheximide protein synthesis inhibition readout, counter-screen. cell reporter, cycloheximide protein synthesis inhibition counterscreen. max response, %. 300,000 tested, 12% active; in the data active = max response mostly above about 13%, no sharp cut-off; inactive = mostly below about 14%; also: read at 38.3 µM for the half of the compounds with a filed dose; 0% is about no effect
Sm TGR block – inhibitors of Schistosoma mansoni thioredoxin glutathione reductase. Q962Y6. purified TGR, DTNB reduction, TNB absorbance 405 nm. Potency, µM (titrated, usually from 114 µM), inactives show at the highest dose activity change, negative = inhibition, hits mostly inhibitors. 360,000 tested, 3% active; also: potency is read from the fitted curve at half-maximal effect; % is scaled to controls: 0 for no effect and ±100 for the full control effect; nearly all actives have a fitted effect of over 60% in size
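First, TGR (20 nM dispensed) and NADPH were mixed with compound. Second, a 15 min room-temperature incubation followed. Third, further NADPH and then DTNB were added to start the reaction. Finally, TNB absorbance was monitored kinetically.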
FBPA Giardia inh – blocks Giardia fructose-bisphosphate aldolase activity. A8B2U2. purified Giardia FBPA. Potency, µM (doses to about 59.6 µM), inactives show at the top dose activity, negative = inhibition, most hits filed as inhibitors. 290,000 tested, 0.71% active. AID 2451; also: potency is read from the fitted curve at half-maximal effect; % is scaled to controls: 0 for no effect and ±100 for the full control effect; nearly all actives have a fitted effect of over 55% in size
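40 nM FBPA preincubated 10 min at RT with compound (up to 57.5 uM final), then substrate plus GAPDH/TPI/NAD/arsenate coupling and diaphorase/resazurin added. Fluorescence read after 20 min at RT, 525/598 nm.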
The depositor's hits bear a star; ? = inconclusive; . = not tested or not shown; + = active, no number; [ ] = dose if it differs, or a comment. Unless noted, calls follow the shape of the dose curve; as a rule, active = well fitted curve in the direction sought with a large enough effect; inconclusive = small, poorly fitted or top-dose-only effect, or another doubt; inactive = no such curve, though single readings can be large; an effect the other way counts as inactive or inconclusive.

SMILES	Shiga toxin inh	Tb PYK inh	LmPK inh	CHX counter	Sm TGR block	FBPA Giardia inh
O=C(OCC#CCSc1nc2ccccc2o1)c1ccco1	30.8*	2.4%	0.0%	13.3*	-29.9%	-8.2%
CSc1ccccc1OCc1cc(C(=O)NC2CCOC2)no1 (stereo not given)	48.8*	14.3%	-3.8%	48.7*	-20.8%	2.8%
O=C1C=CC2(OCCCO2)C(Br)=C1CO	.	.	.	.	.	2.8%
COC(=O)[C@@H](NC(=O)O[C@H]1C(=O)c2cc(OC)ccc2O[C@@H]1c1ccc(OC)c(Br)c1)C(C)C	.	.	.	.	.	-4.0%
O=C(O)c1ccc(-c2sc(Nc3ccccc3)n[n+]2-c2ccc(F)cc2)cc1	-4.6	-8.4%	0.0%	-1.6	-24.6%	?
CCOC(=O)c1cccc(NC(=O)c2cc(-c3ccc(Cl)s3)nc3ccccc23)c1	.	-5.2%	.	.	?	.
C(/C=C/c1ccccc1)=N/N1CCN(c2ccccc2)CC1	40.9	-3.8%	-20.1%	16.4*	7.8%	4.0%
COc1ccc(C(=O)c2ccc(-c3ccc(OC)cc3)nc2)cc1	27.0	2.8%	-4.1%	-1.4	6.5%	14.0%
CCOC(=O)Cc1ccc(NC(=O)c2ccccc2Br)cc1	36.8	-0.6%	-0.3%	19.0*	.	-2.3%
C(=C\c1ccccc1)/C=N/N1CCN(Cc2ccccc2)CC1	43.3*	-10.9%	3.7%	27.0*	35.9%	0.6%
Cc1ncc([N+](=O)[O-])n1S(=O)(=O)c1ccc2c(c1)OCCO2	.	-11.1%	.	.	.	.
COc1ccc(NC(=S)Nc2cc(C)ccn2)c(OC)c1	75.0*	-6.5%	2.8%	28.3*	-19.7%	-9.4%
CC(C)Oc1cccc(-c2nnc(SCC(=O)Nc3ccc4c(c3)OCCO4)n2N)c1	99.9	0.4%	1.1%	34.2*	13.3%	-0.1%
COc1cccc(NC(=O)C(=O)N/N=C/c2cc(C)n(-c3ccc(Cl)c(Cl)c3)c2C)c1	12.5	1.4%	0.6%	15.8	-27.3%	-5.6%
COc1ccc(CC(=O)NCc2ccco2)cc1OC	-23.0	1.2%	1.9%	-7.2	?	-9.4%
O=C(NC(=S)NCc1ccccc1)c1cccs1	25.0	-8.4%	-1.0%	14.5	79.4µM*	.
C[C@@H]1CC[C@H]2[C@H](C)[C@H]3CC[C@H]4C5[C@@H](O)CC6=CC(=O)CC[C@]6(C)[C@H]5C[C@H]4C3C(=O)N2C1 (stereo not given in full)	.	.	.	.	.	-0.4%
COc1ccccc1CNC(=O)/C=C/c1ccc(S(=O)(=O)NCc2ccco2)cc1	+	-5.5%	-4.5%	19.5*	-15.3%	-0.5%
Cc1ccc(/C=N/NC(=O)c2cccs2)cc1[N+](=O)[O-]	78.4*	3.9%	-1.7%	39.4*	13.0%	-0.3%
CCC1OCCC=CC1C (stereo not given)	.	.	.	.	.	1.8%[12.9 µM]
CN(C)c1ccc(-c2c(-c3ccc4c(c3)OCO4)noc2-c2ccsc2)cn1	40.1*	-7.6%	-6.5%	28.1*	-14.3%	-10.2%
CCCC(=O)Nc1ccc(C#Cc2ccccc2)cc1	115.0*	2.8%	-0.9%	51.2*	6.3%	8.8%
Cc1oc2c(c1C(=O)Nc1ccccc1Br)C1=NCCN1C=N2	.	2.2%	.	.	1.4%	.
Cn1c(-c2nnn(-c3ccc(F)cc3)n2)cc2ccccc21	65.1*	.	-13.3%	54.8*	-20.8%	4.3%
COc1cccc(C(=O)NN2C(=S)N(c3ccccc3)C(=O)C2CC(N)=O)c1 (stereo not given)	50.5*	-2.2%	-7.2%	42.6*	-0.1%	-11.9%
SMILES	Shiga toxin inh	Tb PYK inh	LmPK inh	CHX counter	Sm TGR block	FBPA Giardia inh
O=C(Nc1ccc(OC(F)(F)F)cc1)c1cc2ccccn2n1	.	-3.6%	.	.	-0.5%	.
CCOc1ccc2nc(SCC(=O)N3CCCCCC3)c(C#N)cc2c1	15.8	8.9%	-3.5%	8.2	4.7%	?
COc1ccc(C(=O)/C(=C/O)N=Nc2ccc(F)cc2)cc1	76.4*	-24.6%	-1.5%	58.2*	0.7%	1.5%
O=C(Nc1nc2c(s1)CCc1ccccc1-2)c1cccs1	93.8*	-27.4%	5.4%	41.2*	-24.5%	-10.0%
Cc1ccc(-c2ccc(=O)n(CC(=O)Nc3ccc(C)cc3Cl)n2)cc1	.	5.6%	.	.	2.2%	.
Cc1[nH]c2ccccc2c1C(=O)NS(=O)(=O)Nc1ccc(F)cc1	-10.8	-6.4%	8.9%	-0.5	0.7%	2.4%
O=C(COC(=O)c1cccc(Br)c1)NC1CCCCCCC1	.	6.5%	.	.	.	.
COC(=O)c1ccc2c(=O)[nH]c(CSc3nc(-c4ccc(F)cc4)cs3)nc2c1	1.9	-2.4%	-0.8%	-3.6	0.3%	1.7%
COc1cc(/C=N/NC(=O)c2ccncc2)ccc1OCC(=O)Nc1ccccc1	56.1*	1.5%	-0.5%	30.3*	-13.2%	-1.8%
CCOc1cc(C(c2c(C)[nH]n(-c3ccccc3)c2=O)c2c(C)[nH]n(-c3ccccc3)c2=O)ccc1O	.	-0.4%	.	.	3.16µM*	.
CCCOc1ccc(CNC(=O)CN2C(=O)c3cccnc3Oc3ccc(C)cc32)cc1	.	-6.6%[15.4 µM]	.	.	0.9%	.
CCCOc1ccc(/C=N/Nc2ccccc2[N+](=O)[O-])c(O)c1	73.7*	?	-14.3%	57.5*	-3.7%	2.0%
Cc1ccc(N=N/C(=C\O)C(=O)c2ccncc2)cc1	30.7	0.4%	9.9%	9.5	-17.4%	-19.5%
COc1ccc(C2CC(=O)c3cc(-c4nc(-c5cccc(Cl)c5)cs4)c(=O)[nH]c3C2)cc1OC (stereo not given)	.	2.0%	.	.	5.0%	.
N=C(N)SCCN=C(N)N	-8.4	.	.	-0.1	.	-4.3%
Cc1ccc(N=c2c([N+](=O)[O-])nn(-c3ccccc3)n2O)c(C)c1	98.0*	-9.0%	-2.1%	31.7*	31.6µM*	-26.8%
CN(C)c1ccc(/C=N/NC(=O)c2ccc(NC(=O)c3ccccc3)cc2)cc1	5.5	5.8%	-0.4%	12.3	3.1%	4.8%
Cc1ccc(S(=O)(=O)CCC(=O)OCC(=O)Nc2sccc2C#N)cc1	.	5.6%	.	.	.	.
O=CN1CCCN(Cc2nc(-c3cccc(Cl)c3)no2)CC1	23.7	-5.7%	-1.8%	28.3*	4.4%	1.5%
O=C(Nc1nc2ccccc2[nH]1)c1ccccc1	37.0	-21.8%	15.8µM*	17.0*	0.3%	-10.8%
Cc1cc(=O)[nH]c(N/N=C/c2c(F)c(F)c(F)c(F)c2F)n1	-6.6	2.0%	0.0%	-2.3	11.6%	-26.4%
CC(=O)n1cc(/C=N/NC(=O)c2ccc(Cl)cc2)c2ccccc21	61.3*	-12.2%	0.9%	41.0*	-4.7%	5.7%
O=C1C=CC(=O)C(C2=C3C(=O)N(CCc4ccccc4)CC(=O)N3CCC2)=C1	17.9	2.51µM*	?	3.6	0.282µM*	17.7µM*
COc1ccc(NC(c2ccccc2)c2ccncc2)cc1 (stereo not given)	-5.4	2.0%	2.5%	-5.0	39.8µM*	?
